Screens (PubChem BioAssay)
Ins promoter up: MIN6 insulin promoter up-regulation; MIN6 insulin promoter-GFP reporter, high-content imaging; hits give high values; z-score at 5 µM; 190,000 compounds, 0.3% hits; AID 1625;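 active means z-score above 3 at 5 µM with at least 500 cells counted in the well; inconclusive means wells under 500 cells, flagged as cytotoxic or low count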
L major viab: Leishmania major promastigote growth inhibition | AID 1063 | inhibition, % at 10 µM | 200,000 compounds, 9% hits | Leishmania major promastigotes, resazurin fluorescence viability; in the data active means inhibition above about 50%;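 further: promastigotes grown with compound for 44 hours at 28 °C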
WT yeast gro inh: growth inhibition of WT yeast, mitochondrial fusion screen; mitochondrial fusion phenotypic screen, WT strain; inhibition, % at 10 µM; 190,000 compounds, 2.1% hits; AID 1362; in the data active means inhibition above about 58%; tested in S. cerevisiae
Autophagy mod: autophagy modulation, high-content screen; calls only at 10 µM (by protocol); MEF GFP-LC3 puncta imaging; test concentration mostly 10 µM; 190,000 compounds, 0.98% hits;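 active means percentage of spot-positive cells more than 3 SD above its plate mean, without a fluorescence outlier flag or 80% toxicity; inconclusive means no clear call, values can overlap the other calls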;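 further: spot-positive cell cutoff set from DMSO-treated cells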
Insulin prom inh: TRM-6 insulin promoter activity inhibition | TRM-6 cells (human fetal islet line), insulin promoter-eGFP reporter, imaging; reporter expression induced with tamoxifen | 130,000 compounds, 0.9% hits | inhibition, % at 2 µM;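 active means inhibition above the mean plus 3 SD, with well images judged a real hit on visual review, cut at about 60% in these data, passing the limit was not always enough; inconclusive means inhibition over the cutoff but images rejected on review; inactive means inhibition not above the cutoff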
The depositor's hits bear a star; i = inactive; ? = inconclusive; / = no result given; + = active, no number. The list is not random: actives were taken first. Their share in the collection is about 11%.

SMILES	Ins promoter up	L major viab	WT yeast gro inh	Autophagy mod	Insulin prom inh
O=C(COc1ccc(S(=O)(=O)NC2CCCCC2)cc1Cl)N1CCN(c2ccccc2)CC1	/	98.4*	22.8	i	-33.3
COc1ccc(CCNC(=O)COc2ccc(S(=O)(=O)NC(C)C)cc2Cl)cc1OC	-0.5	-2.3	-12.2	i	-25.0
COc1ccc(NC(=O)CCN2C(=O)[C@@H]3[C@H](C2=O)[C@H]2C=C[C@@H]3C2)cc1	-0.1	/	/	/	/
O=C(Nc1nccs1)c1csc2c1CCCC2	-0.32	12.8	15.2	i	30.8
Cc1ccc(SCc2cn3c(C)cc(C)nc3n2)cc1	-0.27	/	/	/	/
CC(C)(C)OC(=O)N1CCC[C@H]1c1nnc(SCc2ccc(Cl)cc2)o1	0.1	/	/	/	/
CCCNC(=S)Nc1cccc(C(F)(F)F)c1	1.55	71.3*	12.1	i	18.5
CN(C)S(=O)(=O)c1ccc(C(=O)Nc2nc(-c3cccs3)cs2)cc1	-1.06	5.9	-3.4	i	/
O=C(c1ccco1)N1CCN(C(c2ccc(Cl)cc2)c2nnnn2CC2CCCO2)CC1 (stereo unspecified)	0.86	62.9*	11.8	i	57.1
Cc1cc(C)n2cc(CSc3ccccn3)nc2n1	0.12	0.8	14.0	+	66.7
CNC(=S)N(Cc1cc2cc(C)cc(C)c2[nH]c1=O)C1CCCC1	/	60.1*	22.4	i	-42.9
COc1ccc2[nH]c(=O)c(CN(Cc3nnnn3Cc3ccco3)C3CCCCC3)cc2c1	/	28.2	0.0	i	-23.1
Cc1sc(NC(=O)CCl)c(C(=O)c2ccccc2)c1C	0.28	100.6*	-17.2	i	6.2
Cc1csc2c(=O)n(CCO)c(=O)[nH]c12	-0.37	/	/	/	/
OCCCNC(=S)Nc1ccc(Br)cc1Cl	-0.43	/	/	/	/
CC(C)CN1CCC(CN(C)Cc2nc(-c3cnccn3)no2)CC1	-1.09	-1.7	0.9	i	/
Cc1cccc(N=Nc2c(C)nn(-c3ccccc3)c2N)c1C	/	13.3	83.3*	i	27.3
Cc1ccc(S(=O)(=O)Oc2ccccc2/C=N/N=C(N)N)cc1	-1.32	73.9*	-18.2	i	/
OC(COc1ccc(CNCc2cccnc2)cc1)CN1CCc2ccccc2C1 (stereo unspecified)	/	89.5*	-5.6	i	10.0
COc1ccc(OC)c(C(=O)c2ccc(C(=O)c3cc(OC)ccc3OC)cc2)c1	-1.88	-1.9	-0.7	i	-300.0
COc1ccc(OC)c(C(=O)c2ccccc2)c1	/	-3.1	-1.5	i	81.0*
COCCN(Cc1cc2cc(C)ccc2n2nnnc12)C(=S)Nc1ccc(C)cc1	-0.29	56.6*	-88.5	i	/
CCOC(=O)c1[nH]c2c(c1-c1ccc(OC)cc1)C(=O)CC(c1ccc(OC)c(OC)c1)C2 (stereo unspecified)	?	38.0	-3.7	i	-152.4
Cc1cc(C)c(NC(=S)N2CCC(N(C)CC3CCCO3)CC2)c(C)c1 (stereo unspecified)	-0.6	27.5	4.3	i	43.8
Cc1noc(C)c1S(=O)(=O)NCCN1CCN(c2ccccc2)CC1	-0.45	-1.7	-7.1	i	34.5
SMILES	Ins promoter up	L major viab	WT yeast gro inh	Autophagy mod	Insulin prom inh
Cc1nn(Cc2cccc(C(=O)NC34CC5CC(CC(C5)C3)C4)c2)c(C)c1Br	/	54.0*	56.6	i	31.2
O=C(Nc1nccs1)C1Cc2ccccc2CN1S(=O)(=O)c1ccc(F)cc1 (stereo unspecified)	0.52	66.3*	-1.8	i	-11.8
CC(C)(C)C(=O)OCCNc1nc(-c2ccccc2)nc2ccccc12	-0.07	53.7*	46.4	i	15.2
CC(/C=C1\SC(=S)N(NC(=O)c2cccc(O)c2)C1=O)=C\c1ccccc1	/	-0.7	85.6*	i	31.2
O=C1C2ON(c3ccccc3)C(c3cccnc3)C2C(=O)N1c1ccccc1 (stereo unspecified)	-0.38	-9.9	10.2	i	15.6
c1ccc(-n2ncc3c(N4CCN(CCOc5cccc6ccccc56)CC4)ncnc32)cc1	-1.33	98.9*	21.3	i	-3.7
CC(C)Oc1ccc(/C=N/NC(=O)C2CCCN2S(=O)(=O)c2ccc(Cl)cc2)cc1 (stereo unspecified)	-0.98	59.8*	31.9	i	-31.4
S=C(NCCCN1CCOCC1)N1CCN(c2nc(-c3ccccc3)cs2)CC1	0.13	82.5*	12.9	i	/
CN(Cc1ccccc1)CC(O)COc1ccc(CNCc2cccnc2)cc1 (stereo unspecified)	-0.37	80.9*	1.5	i	/
O=C(Cc1ccccc1)c1nnc(-c2ccccc2)o1	0.12	-3.3	7.1	i	14.3
CCOC(=O)c1ccccc1NS(=O)(=O)c1ccccc1	0.09	2.3	4.9	i	-192.3
CCCn1c(=N)n(CC(O)COc2cccc(C)c2)c2ccccc21 (stereo unspecified)	/	95.6*	7.9	i	-28.6
